Most compounds without a hit are left out; they make up all but 7.6% or so of the library.
ELG1 DNA repair – inhibitors of ELG1-dependent DNA repair in HEK293T cells; HEK293T ELG1-luciferase reporter, luminescence, 16 h; DNA damage induced by 5-fluorouridine; Potency, µM (titrated, usually from 46.1 µM), for the others: at the highest dose activity change, negative = inhibition, usual class: inhibitors; 330,000 compounds, 2.3% hits; further: potency means the concentration at half of the fitted maximal effect; on the % scale 0 is the no-effect control and ±100 the full control effect; nearly all actives have a fitted effect of over 55% in size
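Quantitative HTS, concentration-response format. 2,000 cells/well co-treated with 5-fluorouridine and compound, 16 hr in 5% CO2 at 37 °C; ONE-Glo luminescence read after 30 min.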
BRCA1 expr act – BRCA1 expression activation | MCF7-BRCA1-FFLuc reporter, luminescence, 48 h; response scale: scaled: vehicle 0%, 10 µM genistein 100% | Potency, µM (top dose mostly 46.1 µM), without a hit: at the top dose activation, usual class: activators | 380,000 compounds, 1.1% hits; further: potency means the concentration at half of the fitted maximal effect; nearly all actives have a fitted effect of over 80% in size
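48 h compound treatment of MCF7-BRCA1-FFLuc cells (phenol-red free MEM, 37 °C), then 15 min with luciferase substrate and luminescence imaging.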
VP16 counter – Gal4-VP16 reporter inhibition counter-screen | 310,000 compounds, 3.5% hits | Drosophila S2 Gal4-VP16 UAS-luciferase, luminescence, 20 h | Potency, µM (top dose mostly 53.6 µM), for inactives: at the top dose activity, negative = inhibition, most hits filed as inhibitors;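 further: Gal4-VP16 expression switched on by copper sulfate through the metallothionein promoter; potency means the concentration at half of the fitted maximal effect; on the % scale 0 is the no-effect control and ±100 the full control effect; nearly all actives have a fitted effect of over 50% in size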
p53 reactivator – restores transcriptional activity of mutant p53 | H1299 p53-A138V BP100-luciferase reporter, luminescence, 24 h | Potency, µM (series often up to 92.2 µM), for inactives: at the highest dose activity change, positive = activation, actives largely listed as activators | 320,000 compounds, 0.063% hits | AID 504706; further: potency means the concentration at half of the fitted maximal effect; % of control where 0% means no effect; nearly all actives have a fitted effect of over 45% in size
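p53-null H1299 cells stably carrying temperature-sensitive p53-A138V and a BP100-luciferase reporter were pinned with compounds (4-point, 1:5 series) and held 24 hrs at 37 deg C. Luminescence was read 10 min after detection reagent.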
RORgamma inh – blocks mouse ROR gamma transcriptional activity | Drosophila S2 Gal4-RORgamma UAS-luciferase reporter, 20 h | P51450 | AID 2551 | 310,000 compounds, 5.4% hits | Potency, µM (top dose mostly 53.6 µM), for inactives: at the highest dose activity change, negative = inhibition, hits mostly inhibitors; further: potency means the concentration at half of the fitted maximal effect; on the % scale 0 is the no-effect control and ±100 the full control effect; nearly all actives have a fitted effect of over 60% in size
Target sequence (P51450 whole entry, looked up, the tested form may be a part): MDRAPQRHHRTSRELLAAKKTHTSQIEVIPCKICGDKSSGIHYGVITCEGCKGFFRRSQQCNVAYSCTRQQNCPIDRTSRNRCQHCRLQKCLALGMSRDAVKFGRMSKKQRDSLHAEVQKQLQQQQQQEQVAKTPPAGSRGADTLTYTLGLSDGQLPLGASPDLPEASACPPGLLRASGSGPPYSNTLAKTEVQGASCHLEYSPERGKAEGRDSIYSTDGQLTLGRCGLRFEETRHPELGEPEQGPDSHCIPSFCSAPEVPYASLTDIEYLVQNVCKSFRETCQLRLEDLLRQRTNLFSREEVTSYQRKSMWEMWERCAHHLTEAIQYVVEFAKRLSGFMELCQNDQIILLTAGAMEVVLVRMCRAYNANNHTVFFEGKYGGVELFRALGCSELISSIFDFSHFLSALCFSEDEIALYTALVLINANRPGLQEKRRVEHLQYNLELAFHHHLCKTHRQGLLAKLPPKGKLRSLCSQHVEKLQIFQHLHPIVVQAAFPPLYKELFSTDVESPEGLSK
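A Gal4/UAS one-hybrid system in insect cells: metallothionein-promoter Gal4–ROR gamma fusion plus Photinus luciferase reporter. Copper sulfate 700 uM final, 20 hr ambient incubation, luminescent detection after 10 min with reagent.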
Giardia killer – Giardia lamblia killing; Giardia lamblia trophozoite viability; activity change, % at 7.66 µM, hits read low; 340,000 compounds, 0.15% hits; AID 540267; in the data active means activity change below about -80%; inconclusive means between about -30% and that limit;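 further: parasites exposed to compound for two days anaerobically before the ATP read; on the % scale 0 is the no-effect control and ±100 the full control effect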
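Each well holds 100 Giardia trophozoites and compound. After two days (48 hrs) at 37 deg C in anaerobic conditions, ATP is quantified by luminescence.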
The depositor's hits bear a star; ? = inconclusive; · = not tested or not shown; [ ] = another dose, or the depositor's remark. Unless noted, the call rests on the fitted dose curve; in most records, active means well fitted curve in the direction sought with a large enough effect; inconclusive means small, poorly fitted or top-dose-only effect, or another doubt; inactive means no such curve, though single readings can be large; an effect the other way counts as inactive or inconclusive.

SMILES | ELG1 DNA repair | BRCA1 expr act | VP16 counter | p53 reactivator | RORgamma inh | Giardia killer
COc1ccc(CNC(=O)CNC(C)c2ccc(F)cc2)cc1 (centres undefined) | -13% | -4% | -11% | 15% | -9% | 19
COc1ccc(N(CC(=O)Nc2ccccc2C(=O)N2CCCC2)S(C)(=O)=O)cc1 | -2% | -2% | -14% | 5% | 1% | 18
O=c1c2c(nc3c(-c4ccc(Cl)cc4)c[nH]n13)CCC2 | 13µM* | -38% | ? | 5% | 5µM* | -20
CCc1ccc2nc(N3CCN(C(=O)C(C)(C)C)CC3)sc2c1 | 14% | 13µM* | -5% | 3% | 17% | 2
COCCn1c(C)cc(C(=O)CSc2n[nH]c(N)n2)c1C | ? | 33% | -9% | 17% | 36% | -8
CCN(c1ccccc1)S(=O)(=O)c1ccc(Cl)c(NC(=O)CNC(C)c2ccccc2)c1 (centres undefined) | 15µM* | -71% | · | 4% | · | -19
COc1ccc2nc(Nc3nc4cc5c(cc4s3)OCO5)sc2c1 | ? | 22% | 11µM* | 9% | 4.5µM* | 4
C/C(=N\NC(=O)C12CCC(C)(C(=O)O1)C2(C)C)c1ccccc1O (centres undefined) | 21µM* | -58% | 1.3µM* | 18% | 0.71µM* | 10
O=C(NN=C1CCCC1)c1ccc([N+](=O)[O-])cc1 | 12% | 4% | 0% | 2% | 11µM* | -5
CN(CC(=O)Nc1cc(S(=O)(=O)N2CCCCCC2)ccc1Cl)Cc1ccc2c(c1)OCO2 | ? | -17% | · | 25% | · | -1
Cc1cc(Br)ccc1NS(=O)(=O)c1c(C)[nH]c(=O)[nH]c1=O | -5% | 1% | -5% | -2% | 0% | 24
CCc1cc(-c2n[nH]c(=S)n2CC)cs1 | 8% | 9% | 10µM* | -6% | ? | 1
CCC(C)(C)C1CCC2(CC1)NC(=O)N(CC(=O)N(C)CCOc1ccc(Cl)cc1)C2=O (centres undefined) | -5% | -24% | · | -2% | · | 0
Cc1ccc(S(=O)(=O)NNC(=S)NCCc2ccccc2)cc1 | -1% | -15% | ? | 1% | 11µM* | -28
CCOC(=O)C1(CCCc2ccccc2)CCN(Cc2cnc(C)s2)CC1 | -26% | -39% | -2% | -2% | -2% | 11
Cc1ccc(C)c(S(=O)(=O)N2CCN(c3nc(-c4cccnc4)nc4ccccc34)CC2)c1 | 18µM* | -39% | · | -6% | · | -18
Cc1cc(OCCCn2ccnc2)ccc1[N+](=O)[O-] | 2% | -3% | -7% | 0% | -33% | -28
COc1cc(-c2nnco2)cc(OC)c1OC | 1% | 27% | -2% | 10% | -2% | -1
CN(CC(=O)Nc1cccc(S(=O)(=O)N2CCCC2)c1)CC(=O)Nc1ccc(Cl)c(C(F)(F)F)c1 | 15µM* | -71% | · | -4% | · | 6
COc1ccc(/C=C2\SC(=S)N(CCCC(=O)N3CCN(C)CC3)C2=O)cc1 | 3% | -50% | ? | 10% | 7.1µM* | 2
C[N+](C)(C)CCOc1ccc([N+](=O)[O-])cc1 | 1% | 4% | -1%[10 µM] | 0% | -8% | -5
COc1cc(-n2nnnc2SC)c(OC)cc1Cl | -4% | 3% | 18% | -3% | -3% | 23
O=S(c1ccsc1)c1ccsc1 | 7% | 24% | -4%[0.365 µM] | -7% | ? | 10
O=C(C[n+]1cccc(C(=O)Nc2ccccc2)c1)c1ccccc1 | · | 23% | · | · | · | ·
CCC(NS(=O)(=O)c1cnn(CC)c1)c1ccccc1 (centres undefined) | 10% | 8% | -1%[10 µM] | 3% | 21% | 16
SMILES | ELG1 DNA repair | BRCA1 expr act | VP16 counter | p53 reactivator | RORgamma inh | Giardia killer
O=[N+]([O-])c1ccccc1N/N=C\c1ccccc1F | ? | ? | 8% | ? | 9% | -1
CN(CC(=O)Nc1c(Cl)cccc1Cl)C(=O)CNC(=O)c1ccc2c(c1)OCO2 | -1% | -3% | · | -1% | · | 1
COc1ccc(O)c(/C=N/NC(=O)CCC(=O)Nc2ccc(C)cc2)c1 | ? | -59% | -17% | 7% | 6.3µM* | -4
COCCn1c(=O)[nH]c2cc(C(=O)N3CCN(Cc4ccc5c(c4)OCO5)CC3)ccc2c1=O | · | 0% | · | · | · | -2
O=C(NC1=NCCS1)c1cc(-c2ccc(F)cc2)nc2ccccc12 | ? | 29% | 11µM* | 6% | 10µM* | 22
COc1cccc(C(=O)Nc2cnn(C(C)C)c2)c1 | ? | 3.5µM* | 0% | ? | 5% | -9
COCCCNC(=S)Nc1ccc(N2CCCCC2)cc1 | 10% | ? | ? | -4% | 18µM* | 0
COc1cc(C(=O)NNc2nc3cc4c(cc3s2)OCO4)cc(OC)c1OC | -21% | -5% | 13µM* | -2% | ? | 18
O=C(Nc1nc(-c2ccco2)cs1)c1ccccc1 | ? | 8.9µM* | 10% | ? | 43% | -21
COc1ccc(OC)c(-c2csc(NC(=O)CN3C(=O)C4CCCCC4C3=O)n2)c1 (centres undefined) | 2% | 20% | · | -2% | · | -7
CCNC(=S)NNc1nc(N2CCCCC2)nc(N2CCOCC2)n1 | 8% | 2% | ? | -1% | 14µM* | -9
CCN(c1ccccc1)S(=O)(=O)c1ccc(Cl)c(NC(=O)COC(=O)c2ccc(O)cc2)c1 | ? | -22% | ? | -8% | ? | 5
Cn1c(=O)c2c(nc(OC3CCCC3)n2C)n(C)c1=O | · | 5% | · | · | · | 12
COc1cccc(C(=O)N2N=C(c3cccc(OC)c3)CC2(O)C(F)(F)F)c1 (centres undefined) | 9% | 2% | -18% | 7% | 11µM* | 1
Cc1nn(CC(=O)N2CCc3ccccc32)c(C)c1S(=O)(=O)NC(C)(C)C | -19% | -24% | · | -1% | · | 2
O=C(Cn1nc(C(F)F)cc1C(F)F)NNC(=S)Nc1ccc([N+](=O)[O-])cc1 | 9% | -20% | ? | 6% | 10µM* | 21
CCOC(=O)C(=O)NNc1ccc(C)cc1 | 23% | 2% | 1% | -18% | 42% | 7
Cc1ccc(S(=O)(=O)NNC(=O)c2ccccc2O)cc1 | -4% | 1% | 4% | -7% | 11µM* | 4
CCCCNC(=O)c1ccc2nc(CC)c(N(C)Cc3cccs3)n2c1 | · | 1% | · | · | · | ·

Screening data: PubChem, National Center for Advancing Translational Sciences (NCATS)
